From PubChem BioAssay (NCI)
Compounds without any hit were thinned out: in the full panel of roughly 79,000, 15% have a hit. Active and inactive are the calls of the source. Cut-off read from the data, not from the text of the source: active = growth inhibition above about 70%; inactive = the rest.

Tests used:
[1] = NCI Yeast Anticancer Drug Screen. Data for the rad52 strain (AID 147);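 note: 0% = growth of vehicle-treated control cultures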; conditions: S. cerevisiae rad52 mutant growth inhibition, active compounds read high
Outline: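 Yeast strain carrying a DNA damage repair alteration was exposed to test compounds. Growth inhibition was measured relative to vehicle-treated controls.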

[2] = NCI Yeast Anticancer Drug Screen. Data for the wt1 strain (AID 149);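 note: 0% = growth of vehicle-treated wt1 cultures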; conditions: S. cerevisiae wt1 strain (SPY 50644) growth inhibition, active compounds read high
Outline: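 Growth inhibition read against vehicle controls after compound exposure of the wt1 yeast strain.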

[3] = NCI Yeast Anticancer Drug Screen. Data for the rad50EPP+ strain (AID 151);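 note: 0% = growth of vehicle-treated control cultures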; conditions: S. cerevisiae rad50 mutant strain, active compounds read high
Outline: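 Yeast strain carrying rad50 alteration (rad50EPP+) exposed to compounds; growth inhibition measured relative to vehicle-treated controls.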

[4] = NCI Yeast Anticancer Drug Screen. Data for the mgt1 strain (AID 153); conditions: S. cerevisiae mgt1 mutant growth inhibition, active compounds read high
Outline: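 Yeast mgt1 strain (DNA repair/cell-cycle alteration panel) exposed to compounds; growth inhibition measured relative to vehicle-treated controls.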

[5] = NCI Yeast Anticancer Drug Screen. Data for the rad50 strain (AID 155);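 note: 0% = growth of vehicle-only cultures of the same strain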; conditions: S. cerevisiae rad50 strain growth inhibition, active compounds read high
Outline: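 Readout: growth inhibition relative to vehicle-treated cultures. Compound exposure was carried out in a genetically defined yeast strain deficient in DNA damage repair.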

[6] = NCI Yeast Anticancer Drug Screen. Data for the mec2-1 strain (AID 157); conditions: S. cerevisiae mec2-1 strain, active compounds read high
Outline: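 mec2-1 yeast strain, carrying an alteration in DNA damage repair or cell cycle control, was exposed to compounds; growth inhibition was measured relative to vehicle-treated controls.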

[7] = NCI Yeast Anticancer Drug Screen. Data for the rad14 strain (AID 159);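 note: 0% = growth of vehicle-treated control cultures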; conditions: S. cerevisiae rad14 strain growth inhibition, active compounds read high
Outline: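 Growth inhibition vs vehicle controls; genetically altered yeast strain (DNA damage repair defect) treated with test compounds.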

[8] = NCI Yeast Anticancer Drug Screen. Data for the sgs1 mgt1 strain (AID 161);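 note: 0% = growth of cultures given vehicle only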; conditions: S. cerevisiae sgs1 mgt1 strain, active compounds read high
Outline: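 Yeast cells carrying a defined DNA-repair defect were exposed to test compounds. Growth inhibition was measured relative to vehicle-treated controls.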

[9] = NCI Yeast Anticancer Drug Screen. Data for the CLN2oe strain (AID 163);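 note: 0% = growth of vehicle-only control cultures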; conditions: S. cerevisiae CLN2oe strain, active compounds read high
Outline: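 Yeast cells carrying a defined cell-cycle control alteration were exposed to test compounds. Growth inhibition was scored against vehicle-treated control cultures.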

[10] = NCI Yeast Anticancer Drug Screen. Data for the cln2 rad14 strain (AID 165);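 note: 0% = growth equal to vehicle treated cultures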; conditions: S. cerevisiae cln2 rad14 strain, active compounds read high
Outline: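 Yeast carrying cln2 and rad14 alterations (cell cycle control and DNA damage repair) were exposed to compounds. Growth inhibition was measured against vehicle-treated controls.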

[11] = NCI Yeast Anticancer Drug Screen. Data for the bub3 strain (AID 167); conditions: S. cerevisiae bub3 mutant strain, active compounds read high
Outline: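 Readout: yeast growth inhibition, expressed relative to vehicle-only wells. The test organism is a mutant strain from a panel with lesions in DNA repair or checkpoint genes.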

[12] = NCI Yeast Anticancer Drug Screen. Data for the wt2 strain (AID 169);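 note: 0% = growth of vehicle-treated yeast cultures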; conditions: S. cerevisiae wt2 strain growth inhibition, active compounds read high
Outline: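 Yeast cells were exposed to test compounds, and growth inhibition was measured relative to vehicle-treated controls.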

[13] = NCI Yeast Anticancer Drug Screen. Data for the mlh1 strain (AID 171);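 note: 0% = growth of vehicle-treated control cultures of the same strain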; conditions: S. cerevisiae mlh1 strain growth inhibition, active compounds read high
Outline: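 Yeast carrying a defined genetic alteration in DNA damage repair or cell cycle control were exposed to test compounds. Growth inhibition was measured relative to vehicle-treated controls.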

[14] = NCI Yeast Anticancer Drug Screen. Data for the sgs1 strain (AID 173);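 note: 0% = growth of vehicle-only control cultures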; conditions: S. cerevisiae sgs1 mutant, active compounds read high
Outline: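 Yeast mutant strains carrying defined defects in DNA damage repair or cell cycle control were exposed to test compounds. Growth inhibition was scored against vehicle-treated controls.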

[15] = NCI Yeast Anticancer Drug Screen. Data for the mlh1 rad18 strain (AID 175); conditions: S. cerevisiae mlh1 rad18 strain growth inhibition, active compounds read high
Outline: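 Growth inhibition of the yeast strain was measured after compound exposure and expressed relative to vehicle-treated controls. The strain carries defined defects in DNA damage repair.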

[16] = NCI Yeast Anticancer Drug Screen. Data for the rad18 strain (AID 177); conditions: S. cerevisiae rad18 mutant growth inhibition, active compounds read high
Outline: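 Yeast carrying a defined DNA damage repair alteration were exposed to compounds. Growth inhibition was expressed relative to vehicle-treated controls.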

[17] = at 5.0 µM (retest, dose inferred, filed as 0.5)
[18] = at 50.0 µM (retest, dose inferred, filed as 5.0)

Measured: growth inhibition

O=C1c2ccccc2C(=O)c2sc(Nc3ccccc3Cl)nc21
active: [1]; at 11.0 µM 90% | [1]; at 33.0 µM 99% | [1]; at 100.0 µM 98% | [2]; at 33.0 µM 99% | [2]; at 100.0 µM 98% | [3]; at 11.0 µM 94% | [3]; at 33.0 µM 99% | [3]; at 100.0 µM 98% | [4]; at 11.0 µM 96% | [4]; at 33.0 µM 99% | [4]; at 100.0 µM 98% | [5]; [17] 87% | [5]; at 11.0 µM 78% | [5]; at 33.0 µM 98% | [5]; [18] 99% | [5]; at 50.0 µM 89.6% | [5]; at 100.0 µM 96% | [6]; [17] 97% | [6]; at 11.0 µM 99% | [6]; at 33.0 µM 99% | [6]; [18] 99% | [6]; at 50.0 µM 91.2% | [6]; at 100.0 µM 98% | [7]; at 11.0 µM 96% | [7]; at 33.0 µM 99% | [7]; at 100.0 µM 98% | [8]; [17] 100% | [8]; [18] 100% | [8]; at 50.0 µM 93.7% | [9]; at 11.0 µM 94% | [9]; at 33.0 µM 99% | [9]; at 100.0 µM 98% | [10]; [18] 99% | [10]; at 50.0 µM 91.3% | [11]; [17] 99% | [11]; at 11.0 µM 97% | [11]; at 33.0 µM 99% | [11]; [18] 99% | [11]; at 50.0 µM 90.1% | [11]; at 100.0 µM 97% | [12]; at 3.7 µM 77% | [12]; at 11.0 µM 99% | [12]; at 33.0 µM 99% | [12]; at 100.0 µM 98% | [13]; at 11.0 µM 94% | [13]; at 33.0 µM 99% | [13]; at 100.0 µM 97% | [14]; at 11.0 µM 82% | [14]; at 33.0 µM 99% | [14]; at 100.0 µM 97% | [15]; [17] 96% | [15]; [18] 99% | [15]; at 50.0 µM 85.8% | [16]; at 11.0 µM 83% | [16]; at 33.0 µM 99% | [16]; at 100.0 µM 97%
inactive: [1]; at 1.2 µM -11% | [1]; at 3.7 µM 42% | [2]; at 1.2 µM -17% | [2]; at 3.7 µM 13% | [2]; at 11.0 µM 58% | [3]; at 1.2 µM -37% | [3]; at 3.7 µM 27% | [4]; at 1.2 µM -13% | [4]; at 3.7 µM 19% | [5]; at 1.2 µM -1% | [5]; at 3.7 µM 13% | [6]; at 1.2 µM -13% | [6]; at 3.7 µM 32% | [7]; at 1.2 µM -19% | [7]; at 3.7 µM 26% | [9]; at 1.2 µM 3% | [9]; at 3.7 µM 47% | [10]; [17] 57% | [11]; at 1.2 µM -4% | [11]; at 3.7 µM 54% | [12]; at 1.2 µM 1% | [13]; at 1.2 µM -30% | [13]; at 3.7 µM -6% | [14]; at 1.2 µM -6% | [14]; at 3.7 µM 16% | [16]; at 1.2 µM -14% | [16]; at 3.7 µM 25%

CC(C)NCCCNc1c2ccccc2nc2cccc([N+](=O)[O-])c12
inactive: [2]; at 1.2 µM 13% | [2]; at 3.7 µM 57% | [4]; at 1.2 µM -1% | [4]; at 3.7 µM 38% | [4]; at 11.0 µM 58% | [9]; at 1.2 µM 35% | [11]; at 1.2 µM -11% | [11]; at 3.7 µM 53% | [11]; [17] -4% | [11]; at 50.0 µM 66.8% | [12]; at 1.2 µM 28% | [13]; at 1.2 µM 28%
active: [1]; at 1.2 µM 93% | [1]; at 3.7 µM 96% | [1]; at 11.0 µM 97% | [1]; at 33.0 µM 97% | [1]; at 100.0 µM 97% | [2]; at 11.0 µM 88% | [2]; at 33.0 µM 96% | [2]; at 100.0 µM 97% | [3]; at 1.2 µM 86% | [3]; at 3.7 µM 93% | [3]; at 11.0 µM 95% | [3]; at 33.0 µM 96% | [3]; at 100.0 µM 97% | [4]; at 33.0 µM 92% | [4]; at 100.0 µM 96% | [5]; at 1.2 µM 90% | [5]; at 3.7 µM 93% | [5]; [17] 95% | [5]; at 11.0 µM 95% | [5]; at 33.0 µM 96% | [5]; [18] 99% | [5]; at 50.0 µM 83.3% | [5]; at 100.0 µM 97% | [6]; at 1.2 µM 94% | [6]; at 3.7 µM 97% | [6]; [17] 93% | [6]; at 11.0 µM 97% | [6]; at 33.0 µM 98% | [6]; [18] 98% | [6]; at 50.0 µM 86.5% | [6]; at 100.0 µM 98% | [7]; at 1.2 µM 98% | [7]; at 3.7 µM 98% | [7]; at 11.0 µM 97% | [7]; at 33.0 µM 99% | [7]; at 100.0 µM 99% | [8]; [17] 94% | [8]; [18] 98% | [8]; at 50.0 µM 80.8% | [9]; at 3.7 µM 88% | [9]; at 11.0 µM 96% | [9]; at 33.0 µM 97% | [9]; at 100.0 µM 98% | [10]; [17] 98% | [10]; [18] 99% | [10]; at 50.0 µM 85.7% | [11]; at 11.0 µM 90% | [11]; at 33.0 µM 96% | [11]; [18] 99% | [11]; at 100.0 µM 96% | [12]; at 3.7 µM 74% | [12]; at 11.0 µM 94% | [12]; at 33.0 µM 97% | [12]; at 100.0 µM 97% | [13]; at 3.7 µM 75% | [13]; at 11.0 µM 91% | [13]; at 33.0 µM 95% | [13]; at 100.0 µM 96% | [14]; at 1.2 µM 92% | [14]; at 3.7 µM 94% | [14]; at 11.0 µM 96% | [14]; at 33.0 µM 97% | [14]; at 100.0 µM 98% | [15]; [17] 97% | [15]; [18] 99% | [15]; at 50.0 µM 77% | [16]; at 1.2 µM 97% | [16]; at 3.7 µM 96% | [16]; at 11.0 µM 97% | [16]; at 33.0 µM 97% | [16]; at 100.0 µM 97%
